Experiment [1] in a line: qHTS Assay for Identification of Small Molecule Antagonists for NFkB Signaling Pathway. (AID 624479; calls by dose curve;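 also: pathway stimulated with TNF alpha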; also: potency is read from the fitted curve at half-maximal effect). A general note: Quantitative high-throughput screening tests each substance at several concentrations.
A short description of experiment [2]: Cell Proliferation Assay against the TMD8 Cell Line (AID 651645).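 Also: cells exposed to compound for 48 h before reading.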 To be noted: TMD8 DLBCL cell line proliferation/viability; at 46.1 µM (top of the series) unless noted. In outline: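 Cell viability of the ABC DLBCL line TMD8 is measured by CellTiter-Glo luminescence following a 48-hour incubation with compound. Percent activity uses DMSO as 100% and 9.2 uM bortezomib (final) as 0%.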

The nature of experiment [3]: Cell Proliferation Assay against the HBL1 Cell Line (AID 651646).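 Also: cells exposed to compound for 48 h before reading.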 As to conditions: HBL1 DLBCL cells; at 46.1 µM (top of the series) unless noted. Summed up: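 HBL1 ABC DLBCL cells, 500/well in RPMI with 5% FBS, treated for 48 h at 37C. Viability read by CellTiter-Glo luminescence, normalized to DMSO as 100% and 9.2 uM bortezomib as 0%.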
Experiment [4] can be described thus: S16 Schwann cell PMP22 intronic element beta-lactamase assay (AID 624044; calls by dose curve; also: nearly all actives have a fitted effect of over 15% in size; also: potency is read from the fitted curve at half-maximal effect). In outline:
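Rat S16 Schwann cells with beta-Lac driven by a PMP22 intronic element, compound-treated 24 h at 37 °C. LiveBLAzer FRET B/G read: 460 nm normalized to potassium clavulanate vs DMSO; 535 nm FRET as viability; concentration-effect curves classified.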

Experiment [5] in a line: Cytotoxicity counterscreen for NFkB agonists and antagonists (AID 624476). Also: potency is read from the fitted curve at half-maximal effect. A general note: The purpose of a counterscreen is to sort out artefacts and off-target activity.
The nature of experiment [6]: Cell Proliferation Assay against the TMD8 Cell Line (Caspase readout at 16 hrs) (AID 651712). Summed up:
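TMD8 cells in RPMI with 5% FBS were treated with compound for 16 h at 37 C, then caspase 3/7 activation was read by Caspase-Glo luminescence. Percent activity was scaled to DMSO (0%) and 9.2 uM bortezomib final (100%).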

Experiment [7] addresses Glutaminase kidney isoform, mitochondrial (Homo sapiens) (UniProt O94925). Briefly: qHTS for Inhibitors of Glutaminase (GLS): LOPAC Validation (AID 624146). Also: potency is read from the fitted curve at half-maximal effect; nearly all actives have a fitted effect of over 60% in size. To be noted: glutaminase enzyme activity inhibition. In outline:
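Assay buffer: 45 mM KH2PO4 pH 8.2, 0.02% Tween-20. hKGA acts on L-glutamine (1 mM solution added); product glutamate is reported by an oxidase/peroxidase Amplex Red coupling, with fluorescence taken at baseline and 30 min.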

Experiment [8] has as its target Glucagon-like peptide 1 receptor (Homo sapiens) (UniProt P43220). Briefly: qHTS of GLP-1 Receptor Agonists: LOPAC Validation (AID 624148).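 Also: 0% is about no effect; higher luminescence signal means agonism.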 Summed up:
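HEK293 cells stably co-expressing GLP-1R and a cAMP-responsive luciferase reporter, plated 12 hours before compound, then incubated 4-6 hr at 37 deg C. Luminescence read 12 min after detection reagent.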

A short description of experiment [9]: qHTS of Nrf2 Activators: LOPAC Validation (AID 624149). Also: 0% is about no effect. Summed up:
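AREc32 cells carrying an ARE-driven firefly luciferase were grown overnight in OPTI-MEM with 5% FBS, then exposed to compounds for 24 hr at 37 deg C. Luciferase signal was read after 30 min with Steady-Glo at RT.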

The nature of experiment [10]: HTS Assay for Allosteric Antagonists of the Human D2 Dopamine Receptor: Hit Validation in HTRF (AID 624455).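 Also: stable D1 dopamine receptor cell line scored for blocking the D1 response; % is scaled to controls: 0 for no effect and ±100 for the full control effect.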 An excerpt:
Dopamine receptors (DARs) are involved in the etiology and/or therapy of a number of neuropsychiatric and endocrine disorders. For instance, all receptor-based antiparkinsonian drugs work via stimulating the D2 DAR subtype whereas all FDA-approved antipsychotic agents are antagonists of this receptor. […] There are three different types of allosteric modulators that we are seeking, two of which will stimulate or augment receptor signaling, allosteric agonists and potentiators, while the third, allosteric antagonists, will attenuate receptor signaling. The present primary screening assay measures compound antagonism after an EC80 addition of dopamine by tracking calcium flux in a […], inducible Hek293 Trex D2 cell line. This assay measures activity of the hits in the D1 HTRF assay.
NIH Chemical Genomics Center [NCGC]
NIH Molecular Libraries Probe Centers Network [MLPCN]
Assay Submitter (PI): David Sibley
Cells stably expressing the D1 dopamine receptor will be run in an HTRF assay and compounds will be examined for the ability to inhibit the D1 mediated response.
Background: Time-resolved FRET reads energy transfer from a long-lived donor to a nearby acceptor.

Results filed as inconclusive are left out. Activity calls are given as the source filed them. Unless noted, calls follow the shape of the dose curve; as a rule, active = well fitted curve in the direction sought with a large enough effect; inconclusive = small, poorly fitted or top-dose-only effect, or another doubt; inactive = no such curve, though single readings can be large; an effect the other way counts as inactive or inconclusive. *1 amine or outer side, *2 acyl side, *3 side chain or, on linkers, in order; H or OH if unused. Where a SMILES comes first, the peptide text is derived from it. Bridges are numbered along the chain shown (N, C = ends). Roman numbers before positions name the chains, in order. [ ]: non-standard residue; d: D form. ξ: configuration not given here. Actinocin(9to1) = Cc1c2oc3c(C)ccc(C(=O)[*:1])c3nc-2c(C(=O)[*:2])c(N)c1=O; ξNMeV = CNC(C(=O)O)C(C)C; ξV = CC(C)C(N)C(=O)O; Sar = CNCC(=O)O

Sequence of Glutaminase kidney isoform, mitochondrial (Homo sapiens) (O94925 whole entry, looked up, canonical isoform): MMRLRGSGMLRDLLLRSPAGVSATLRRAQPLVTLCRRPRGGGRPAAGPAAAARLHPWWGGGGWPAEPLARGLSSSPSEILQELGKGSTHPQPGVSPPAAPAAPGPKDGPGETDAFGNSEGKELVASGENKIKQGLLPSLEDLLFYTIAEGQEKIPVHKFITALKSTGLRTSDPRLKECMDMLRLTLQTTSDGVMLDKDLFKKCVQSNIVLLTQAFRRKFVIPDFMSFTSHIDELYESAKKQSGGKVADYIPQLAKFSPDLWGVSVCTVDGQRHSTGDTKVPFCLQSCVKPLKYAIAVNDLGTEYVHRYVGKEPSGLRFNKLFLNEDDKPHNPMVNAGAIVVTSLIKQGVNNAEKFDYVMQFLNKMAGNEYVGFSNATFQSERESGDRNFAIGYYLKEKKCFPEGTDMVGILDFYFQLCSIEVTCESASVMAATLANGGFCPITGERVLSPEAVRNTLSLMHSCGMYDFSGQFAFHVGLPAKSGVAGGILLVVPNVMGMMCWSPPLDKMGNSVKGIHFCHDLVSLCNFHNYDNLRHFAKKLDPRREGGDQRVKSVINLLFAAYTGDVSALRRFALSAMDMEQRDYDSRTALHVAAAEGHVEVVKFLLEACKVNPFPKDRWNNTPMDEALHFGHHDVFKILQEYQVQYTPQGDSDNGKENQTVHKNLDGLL
Sequence of Glucagon-like peptide 1 receptor (Homo sapiens) (P43220 whole entry, looked up): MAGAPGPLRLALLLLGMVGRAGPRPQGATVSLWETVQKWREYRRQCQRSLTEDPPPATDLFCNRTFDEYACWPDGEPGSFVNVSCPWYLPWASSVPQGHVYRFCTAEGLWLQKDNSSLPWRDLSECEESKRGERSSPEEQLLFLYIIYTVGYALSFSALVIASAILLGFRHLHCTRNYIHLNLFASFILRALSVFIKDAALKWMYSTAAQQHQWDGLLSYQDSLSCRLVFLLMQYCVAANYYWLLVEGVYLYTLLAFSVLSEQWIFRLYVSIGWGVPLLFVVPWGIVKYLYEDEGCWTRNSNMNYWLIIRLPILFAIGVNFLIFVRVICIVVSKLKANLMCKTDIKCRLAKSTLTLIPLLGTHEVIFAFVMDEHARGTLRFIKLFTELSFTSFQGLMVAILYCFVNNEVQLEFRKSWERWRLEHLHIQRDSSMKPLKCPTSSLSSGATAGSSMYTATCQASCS

As for `CNC1CCN(C(Cc2cccc(-c3ccncc3)c2)C(=O)c2sc3c(F)ccc(F)c3c2Cl)CC1` (stereo not drawn), in experiment [1], the Potency result is “inactive”. Moreover, in [2], the viability (% of control) was 0.928%. The viability, percent of control in [3] amounted to 0.927%.
As for `COC(=O)C1=C(C)NC(C)=C(C(=O)OCCCN2CCC(c3ccccc3)(c3ccccc3)CC2)[C@H]1c1cccc([N+](=O)[O-])c1`, the Potency in experiment [1] was 23.7 µM (active). Besides, in [2], the viability (% of control) was determined as 2.99%. The viability, percent of control in experiment [3] was determined as 1.4%.
`C#C[C@]1(O)CC[C@H]2[C@@H]3CCC4=CCCC[C@@H]4[C@H]3C(=C)C[C@@]21CC`: the Potency result in experiment [4] is “inactive”.
As for `CO[C@H](C(=O)[C@@H](O)[C@@H](C)O)C1Cc2cc3cc(O[C@H]4C[C@@H](O[C@H]5C[C@@H](O)[C@H](O)[C@@H](C)O5)[C@@H](O)[C@@H](C)O4)c(C)c(O)c3c(O)c2C(=O)[C@H]1O[C@H]1C[C@@H](O[C@H]2C[C@@H](O[C@H]3C[C@](C)(O)[C@H](O)[C@@H](C)O3)[C@H](O)[C@@H](C)O2)[C@H](O)[C@@H](C)O1` (stereo partly drawn), the Potency in experiment [4] is 22.4 µM (active).
Same read-out and setting: under `COc1ccc2c3c1O[C@H]1C[C@@H](O)C=C[C@@]31CCN(C)C2` stands “inactive”; under `CCCCC(C)(O)C/C=C/[C@H]1[C@H](O)CC(=O)[C@@H]1CCCCCCC(=O)OC` (stereo partly drawn), “inactive”.
In the case of `CN(NC(=O)CC(=O)NN(C)C(=S)c1ccccc1)C(=S)c1ccccc1`, the Potency entry in [5], in [1] and in experiment [6] was “inactive” throughout. Besides, the viability (% of control) in experiment [2] was determined as 81.1%. The viability, percent of control in experiment [3] came to 60.8%.
On to `Cc1c2oc3c(C)ccc(C(=O)N[C@@H]4C(=O)NC(C(C)C)C(=O)N5CCC[C@H]5C(=O)N(C)CC(=O)N(C)C(C(C)C)C(=O)O[C@@H]4C)c3nc-2c(C(=O)N[C@@H]2C(=O)NC(C(C)C)C(=O)N3CCC[C@H]3C(=O)N(C)CC(=O)N(C)C(C(C)C)C(=O)O[C@@H]2C)c(N)c1=O` (stereo partly drawn) (I: T[ξV]P[Sar][ξNMeV] / II: T[ξV]P[Sar][ξNMeV]; ester I:1-I:C, II:1-II:C; linker I:N-II:N via Actinocin(9to1)), for which the Potency was 0.0013 µM (active) in experiment [5] and 0.0119 µM (active) in experiment [1]. In experiment [2], the viability (% of control) was found to be 3.49%. The viability, percent of control in experiment [3] came to 21.5%.
For `CCOc1cc2ncc(C#N)c(Nc3ccc(OCc4ccccn4)c(Cl)c3)c2cc1NC(=O)/C=C/CN(C)C` the same measures were 37.2 µM (active), 7.49 µM (active), -0.655% and 1.48%.
With `CN1Cc2c(N)cccc2C(c2ccccc2)C1` (stereo not drawn), the Potency result in experiment [4] was “inactive”. The Potency in experiment [7] is 12.6 µM (active). Moreover, the call in [8], in experiment [9] and in [10] was inactive.

Values taken from PubChem BioAssay (NCATS).
